Test results taken from the supplement of paper PMC11417369.
The full ranking holds about 25,000 sequences; the median of “ln(normalized median fluorescence intensity)” is about 9.7, and the highest 2% start at about 11. The sample holds the highest values, similar sequences and a random draw of the others, so the mix is not that of the screen.

system: PfAP2-HC AP2 domain (GST-tagged); experiment: gcPBM binding intensity (ln(normalized median fluorescence intensity)); higher = stronger DNA binding
Summary of the method: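 Binding of GST-tagged P. falciparum DNA-binding domains, expressed in E. coli and used at about 25 μg on average, was carried out for 1 h in 1× PBS containing 1% milk, 0.2 mg/ml BSA, 0.5% salmon testes DNA and 0.03% Triton X-100. The target was an Agilent 4 × 180k array of primer-extended double-stranded 36-bp intergenic genomic probes plus negative controls, read with Alexa488 anti-GST antibody at 488 nm. Binding intensity is the highest Masliner-normalised natural-log median intensity across replicate spots of either probe orientation.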

| Sequence | gcPBM binding intensity (ln) |
| --- | --- |
| CAACATTCGTATATCACACATTTGCATGTTGTCAAT [CACACA_site4470] | 9.78 |
| ATGTGTATATGTTAATGTACAAATTTTGAAAATGCC [XGTACX_site2685] | 9.86 |
| TGGGAGCACAGACACACACACACACCCATATATATA [CACACA_site335] | 10.5 |
| TTTCGTCATTTTGTTTTTAATTCTACAATTTAGTTA [XGTACX_negctrl_site286] | 9.66 |
| ATATTATATATATACACACACACATGCATGCACATA [CACACA_site7917] | 10.3 |
| ACAAGAGAAAAAAATACACACAAGATAAAAATGTAT [CACACA_site607] | 9.95 |
| TATTTTTCTTTTTAAAAATATATCACATGAACATTA [XGTACX_negctrl_site183] | 9.39 |
| TTTTGAATATGGATCTTATATATATTAAATAAATAA [CACACA_negctrl_site344] | 9.09 |
| TATATATAGAAACACACACACATATATATATATATT [CACACA_site4115] | 10.5 |
| TACAATACCGTACAGGTGCAACTAGCCAAAAAAAAG | 9.75 |
| AAGCATACATCAAGCACACACACACCCACAGAGACA [CACACA_site4362] | 10.5 |
| ACAAATAAATAAAAAACACACACAAATAAATAAATA [CACACA_site8708] | 10.6 |
| AAAGAAGGTAAACACACACACACACCGACAAAAAAA [CACACA_site9255] | 11.5 |
| ATCTTATATGATCACACACACACGCACAAAACAGAA [CACACA_site4913] | 10.4 |
| TCAAAAATAAAGATCACACATATATATATATATATA [CACACA_site4381] | 9.73 |
| TAAAGAAAAAGAGAATGTACATGAGAAAAGTATACT [XGTACX_site7472] | 9.79 |
| TGAAATACGAATTATTGTACTTATGTGTAAGATGGC [XGTACX_site4472] | 9.71 |
| GAATAATATGGACATACACACATATACATACAGATA [CACACA_site5200] | 10.5 |
| TATAAATATGTATATGCATGTGGAATATATAATTAA [TGCATGCA_site226] | 9.69 |
| GAATATTAAACAAACACACACACATATATATATATA [CACACA_site3382] | 10.7 |
| AAAAAAAACGAACACACACACATACAAAATCTATAT [CACACA_site6795] | 11.1 |
| AGATAAAAAAAGTACACACACACATATATATATATA [CACACA_site3072] | 10.4 |

| Sequence | gcPBM binding intensity (ln) |
| --- | --- |
| AATGTTTAATATAACGCATGCCTTAATATAGAATGC [TGCATGCA_site463] | 9.59 |
| CATATAAATAAATACACACACACACGCCTTATAATT [CACACA_site7830] | 11.6 |
| AACGTCTTTTTTTTTTTTTTTCTTTTTTTTTTTATT [CACACA_negctrl_site303] | 9.86 |
| AAAGGTAAATGTAAATAAATAAATAATAAATATATA [GTGCAC_negctrl_site681] | 9.77 |
| AATACAATTTTTAACACACACACAATAATACAGATA [CACACA_site4823] | 11.2 |
| AAATATAAAAAATATACACACATATAAAATCTATAT [CACACA_site7406] | 9.91 |
| TAATAAATAGGACACACACACATATTTATATATCAT [CACACA_site6771] | 11 |
| CAAGAAAAGAAACACACACACATATATATATATATA [CACACA_site3881] | 11.2 |
| TCCTTATTTATATAATGTACTTTTTTTTTTCATTTT [XGTACX_site4275] | 9.64 |
| TAAATATATATATGGTGTACCATTTTGGGTTAATAT [XGTACX_site2706] | 9.54 |
| CACCCATACAGACATACACACACATATATATTAATA [CACACA_site8077] | 10.2 |
| CACGCATACAGACACACACACACACGGATATAAATA [CACACA_site6445] | 11.6 |
| GGACAACAAACAAACACACACAAAAAAAAAATAAAA [CACACA_site3791] | 11 |
| TACACGCTAAAATACACACACACACCCACATATATA [CACACA_site4153] | 10.6 |
| ATATATATATATATGTGTACTAATAAGGTTAAATAA [XGTACX_site1535] | 9.85 |
| TATAGATACATATACACACACACACCGACATATATA [CACACA_site9138] | 10.8 |
| ATACATTTTTGTAAAAGTACATATACATGCCCCCTT [XGTACX_site1367] | 9.72 |
| TATATATCAAGACACACACACATATATTTATTTATA [CACACA_site7733] | 11.2 |
| CGAAGGTTTGGCCATGCATGTTATAAGAATATATGT [TGCATGCA_site441] | 9.51 |
| TGTTTTTTATTTAATTGTACGAATTAAAAAAAATAA [XGTACX_site3009] | 9.1 |
| ATATCTTATGTTATCACACACACACGCACAAAACAG [CACACA_site6800] | 10.3 |
| TATTTATAGATATATACACACATATTTATATTTATA [CACACA_site6441] | 9.78 |

| Sequence | gcPBM binding intensity (ln) |
| --- | --- |
| GGAATAACCAGACACACACACACATATATATATATA [CACACA_site3541] | 10.9 |
| TAACCTAAAATAACTACACACACATAAAAAAAAAAA [CACACA_site8807] | 11.2 |
| ATGTTACACAGACACACACACATAAAAAAACAAAAA [CACACA_site7516] | 10.4 |
| AGATAGCTATTAAAAAGTACAAAAAAATATATATAT [XGTACX_site6289] | 9.71 |
| GTAATGAAACATTGCACACATATAATAATATAATAT [CACACA_site1422] | 9.84 |
| AAAAATAAATAAGACACACACAAAAAAAAAAAAAAA [CACACA_site1432] | 9.87 |
| AATTGTAAATTGGGCACTTATAAAAATGAACAAATA [CACACA_negctrl_site1583] | 9.71 |
| TAAAGTATTACAACCACACACACACCCATATATTAT [CACACA_site4159] | 11.1 |
| TATACATATATATACACACACACATATATATATATA [CACACA_site1299] | 10.1 |
| ATGTAACATAGGAAATGTACATATAAATATAATTTA [XGTACX_site6452] | 9.77 |
| GTGGTTATATATTAAGTGCATATTATAATTTTAAAC | 9.52 |
| TAATTTTTGAAACACACACACATATATATATATATA [CACACA_site94] | 10.5 |
| ATGTACTATGATAATGCATGCAATAATACATTTTTA [TGCATGCA_site318] | 9.6 |
| AAAACACGCGGACACACACACACACGCCCACATATA [CACACA_site7105] | 10.6 |
| TTATTTTTTAGTAGTACACACTTTTTGTACCTTTTA [CACACA_site4503] | 9.87 |
| AATATAGATACATATACACACACACCCATACATATA [CACACA_site9137] | 10.6 |
| CATATATAAAAAAACACACACATATATATATATATA [CACACA_site1195] | 10.2 |
| CACACCCACAGACACACACACACATATATATATATA [CACACA_site363] | 10.8 |
| GCATACATCAAGCACACACACACACGCACACGCACA [CACACA_site6311] | 11.3 |
| GATACAAAATGGGGAACACACACATATATATATATA [CACACA_site9278] | 10.8 |
| ATACATTCAATGAAATGTACGTTTATTTACAGAAGA [XGTACX_site2999] | 9.6 |
